The whole screen tested about 290,000 compounds, of which about 3,000 (1%) were called active. For the sample, actives were picked, then their nearest neighbours and some compounds at random. A number with no mark means an inactive call. No stated cut-off is given here; in the data, active means inhibition mostly above about 36% (no sharp cut-off); inactive means mostly below about 34%.
Assay: NOD1 signaling inhibitors, primary screen, cell-based, luminescence, uHTS (AID 1578);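 further: HEK-293T reporter cells stimulated with the NOD1 agonist gamma-tri-DAP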
Details: NOD1-driven NF-kB luciferase reporter cells, at 4 µM, stronger effect = higher value

SMILES	inhibition
COc1cccc(OCc2cc(C(=O)N(C)C3CC(C)(C)NC(C)(C)C3)no2)c1	-22.6%
COc1ccc(OC)c(-n2nnnc2SCC(=O)N2CCN(C(=O)c3ccco3)CC2)c1	-16.1%
CC(Sc1nnc(CC(=O)Nc2ccccc2F)n1C)C(=O)Nc1nccs1 (stereo unspecified)	-32.4%
Cc1oc2ccc(O)c(CN3CCOCC3)c2c1C(=O)c1ccc(Cl)cc1	27.5%
O=C(NNC(=S)Nc1ccc(Cl)c(Cl)c1)c1cccc([N+](=O)[O-])c1	-11.1%
CC(=O)N1CCN(CC(=O)Nc2ccc([N+](=O)[O-])cc2Br)CC1	-29.7%
CCN(CC)S(=O)(=O)c1cc([N+](=O)[O-])ccc1NNC(=O)Nc1ccccc1	-23.4%
CC1CN(Cc2c(O)ccc3c(=O)c(-c4ccccc4)coc23)CC(C)O1 (stereo unspecified)	-13.3%
CC(C)(C)c1ccc(NC(=O)COc2ccc(-n3ccnc3)cc2)cc1	74.6% (active)
CC(NC(=O)CCc1c[nH]c2ccccc12)c1ccccc1 (stereo unspecified)	-38.3%
COc1ccc(-c2ccc(C(C)=O)cc2)cc1[C@H]1[C@H]2C=CC[C@@H](C)[C@@H]2C(=O)N1Cc1ccccc1	-4.4%
CC(=O)NNC(=O)CCn1c2c(c3ccccc31)CCCC2	-2%
NC1=NC(=O)/C(=C\c2cccnc2)S1	53.6% (active)
Cc1noc2ncnc(N3CCN(c4ccc(F)cc4)CC3)c12	-41.6%
CN(C)CCNc1ncnc2ccccc12	-20.6%
Fc1ccc(Nc2nc(-c3ccncc3)nc3ccccc23)cc1	1.1%
Cc1cccn2cc(-c3cc4ccccc4oc3=O)nc12	-21.9%
O=C1CC(c2cc(F)ccc2F)c2cc3c(cc2N1)CCC3 (stereo unspecified)	64.2% (active)
COC(=O)c1c(C)n(-c2ccc(C)cc2)c2ccc(O)cc12	18.7%
COC(=O)c1ccc(/C(O)=C(\C#N)c2nc3ccccc3s2)cc1	29.2%
O=C(N/N=C/c1cccnc1)c1ccc(CN2c3cccc4cccc(c34)S2(=O)=O)cc1	-27.8%

SMILES	inhibition
COc1cccc2sc(Nc3nnc(-c4cccs4)o3)nc12	84.7% (active)
CCOC(=O)c1sc(N(Cc2ccccc2)C(=O)COC(=O)c2ccc(O)cc2)nc1C	62.2%
Cc1cc(OCC(=O)NCCN2CCOCC2)cc(C)c1Cl	84.9% (active)
CCOc1ccc(N(CC(=O)N2CCCCC2)S(=O)(=O)c2ccc(Cl)cc2)cc1	5.7%
O=S(=O)(c1ccc(F)cc1)c1snnc1-c1ccccc1	24.9%
COc1ccc(-n2c(SCC(=O)Nc3ncc(Cl)cc3Cl)nc3ccccc32)cc1	58.9% (active)
Clc1nc(-c2cccnc2)nc2scc(-c3ccccc3)c12	-5%
CC(/C=N/n1cnnc1)=C\c1ccccc1	-1%
CC(=O)/C(=C/c1ccccc1)C(=O)Nc1ccccc1C	35.2%
COc1ccc(C(C(=O)NC2CCCC2)N(C(=O)c2ccoc2C)c2ccc(C)cc2)cc1 (stereo unspecified)	-10.4%
COc1ccccc1N(C(=O)c1snc(C(N)=O)c1N)C(C(=O)NC1CCCC1)c1ccc(N(C)C)cc1 (stereo unspecified)	-3%
COc1ccc(N(Cc2ccccc2)C(=O)CSc2nnc(Cn3nnc4ccccc43)o2)cc1	-12.4%
COCCCNCCCCOc1cccc(Br)c1	-2.3%
Cc1cc(C)c2c(N)c(C(=O)c3ccccc3Cl)sc2n1	0.3%
COc1cccc(NC(=O)c2ccccc2N2C(=O)C3C4C=CC(C5CC45)C3C2=O)c1 (stereo unspecified)	-54.1%
Cn1c(N2CCCC2)nc2c1c(=O)n(Cc1ccc(Cl)cc1)c(=O)n2C	-9.4%
CCc1ccc(NC(=O)CSc2nnnn2-c2cccnc2)cc1	-28.4%
COc1ccccc1-c1nc(C#N)c(N2CCN(c3ccccc3)CC2)o1	-2.9%
Cc1ccc(CS(=O)(=O)CCC(=O)NCCN2CCCCC2C)cc1 (stereo unspecified)	96.5% (active)
CCc1ccc(NC(=O)CSc2nnc(-c3n[nH]c4ccccc34)n2-c2ccccc2)cc1	6%
COc1ccc2nc(C)cc(SCC(=O)NNC(=O)COc3ccccc3)c2c1	9.9%

SMILES	inhibition
O=C(O)/C=C/c1cccnc1	-4.2%
CCOC(=O)c1c(C)nc2sc(C(N)=O)c(N)c2c1-c1ccccc1	31%
O=C(CN1C(=O)NC2(CCCCC2)C1=O)N1CCN(S(=O)(=O)c2ccccc2)CC1	-35.1%
COc1ccc(NS(=O)(=O)c2ccc3oc4ccccc4c3c2)cn1	56.6%
CCOC(=O)c1cc2c(nc1N)CCCC2	1.3%
Cc1ccc(C(=O)NC2CCc3ccccc3C2=O)cc1 (stereo unspecified)	-47.4%
CCn1c(SCC(=O)N2CCc3ccccc3C2)nc2sc(C)c(C)c2c1=O	20.4%
Cc1ccc(CNC(=O)Nc2ccc(OC(F)(F)F)cc2)n1C	-21.3%
COc1ccc2c(c1)c(CC(=O)Nc1ccc(C)cc1)c(C)n2C(=O)c1ccc(Cl)cc1	24.5%
Cc1c(C)[n+](=O)c2c(n1[O-])C(Br)CCC2Br (stereo unspecified)	-7.3%
Cc1cccc(NC(=O)CSc2nccn2Cc2ccco2)c1C	-19.3%
CCCCCCc1nc2ccccc2c(=O)n1NC(=O)c1c(O)c2cccc3c2n(c1=O)CCC3	46.9%
COCCn1nnnc1C(CC(C)C)N1CCN(c2ccccc2)CC1 (stereo unspecified)	-24.8%
Cc1nc2cc(NS(=O)(=O)c3c(C)c(C)cc(C)c3C)ccc2s1	22.1%
O=S(=O)(c1cnc(Cl)c(Cl)c1)N1CCN(c2ncccn2)CC1	-5.2%
Cc1ccc(NC(=O)CCc2nnc3ccc(N4CCC(C)CC4)nn23)nc1	-3.1%
CN(C)CCOc1cccc(Cl)c1	-12.3%
CC1C/C(=N\NC(N)=S)c2cc(Cl)ccc2S1 (stereo unspecified)	3.3%
CC(C)n1c(CN(C)c2ccccc2)nc2ccccc21	-18.1%
